Assay results taken from the supplement of paper PMC10981050.
Where “and” joins values, the source holds several entries; their conditions need not be identical. Equal entries are not always repeated. Structures can show the parent of a compound that is named as a salt.

How the values were obtained:
Test in all cases: cell viability relative to vehicle control; higher = less cytotoxic
Conditions in all cases: 10 µM
K562 = system: K562
Procedure, shortened: (§1)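 Each screen used CRISPR-edited mutant and wild-type clones from four leukaemia lines. Compounds were acoustically dispensed at a single 10 µM dose, and CellTiter-Glo luminescence was read after 48 h with the supernatant first removed. Viability was analysed in Genedata Screener and given as percent of the on-plate vehicle control.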

MARIMO = system: MARIMO
Procedure, shortened: as §1

MOLM14 = system: MOLM14
Procedure, shortened: as §1

OCI-AML2 = system: OCI-AML2
Procedure, shortened: as §1

Row | SMILES | cell viability (K562; SRSF2 genotype: SRSF2 P95H/wt) | cell viability (K562; SRSF2 genotype: SRSF2 wt/wt) [%] | cell viability (MARIMO; SRSF2 genotype: SRSF2 P95H/wt) [%] | cell viability (MARIMO; SRSF2 genotype: SRSF2 wt/wt) [%] | cell viability (MOLM14; SRSF2 genotype: SRSF2 P95H/wt) [%] | cell viability (MOLM14; SRSF2 genotype: SRSF2 wt/wt) [%] | cell viability (OCI-AML2; SRSF2 genotype: P95H/wt) [%] | cell viability (OCI-AML2; SRSF2 genotype: wt/wt) [%]
1 | CC1(C)O[C@H]1COc1c2ccoc2cc2oc(=O)ccc12 [Oxypeucedanin] | 93.6% and 100% | 97.6 | 92.1 | 93.2 | 93.6 | 101 | 81.9 | 93.4
2 | O=c1[nH]cnc2c1ncn2[C@@H]1O[C@H](CO)[C@@H](O)[C@H]1O [Inosine] | 114% and 107% | 121 | 102 | 118 | 99.7 | 111 | 98.3 | 114
3 | Cc1nc2cccc(N)c2c(=O)n1C1CCC(=O)NC1=O (stereo unspecified) [Avadomide(CC-122)] | 108% and 111% | 111 | 102 | 92.7 | 99.2 | 98.2 | 159 | 169
4 | CS(=O)(=O)OCCCCOS(C)(=O)=O [Busulfan (Myleran, Busulfex)] | 103% and 108% | 98.6 | 99.6 | 107 | 102 | 106 | 88.6 | 102
5 | COc1cc2nccc(Oc3ccc(NC(=O)Nc4cc(C)on4)c(Cl)c3)c2cc1OC [Tivozanib (AV-951)] | 11.4% and 16.2% | 21.9 | 56.2 | 61.4 | 11.3 | 10.3 | 26.1 | 29.9
6 | COc1ccc(-c2cc(=O)c3c(O)cc(O[C@@H]4O[C@H](CO[C@@H]5O[C@@H](C)[C@H](O)[C@@H](O)[C@H]5O)[C@@H](O)[C@H](O)[C@H]4O)cc3o2)cc1O [Diosmin] | 90.8% and 97.8% | 89.9 | 94.8 | 101 | 97.6 | 92.4 | 90.4 | 92.4
7 | CC(C)[C@H](CO)Nc1nc(Nc2cccc(Cl)c2)c2ncn(C(C)C)c2n1 [Purvalanol A] | 82.5% and 94.9% | 85.1 | 72 | 83 | 41.2 | 33.9 | 47.6 | 54.3
8 | COc1ccc([C@@H]2CC(=O)c3c(O)cc(O[C@@H]4O[C@H](CO)[C@@H](O)[C@H](O)[C@H]4O[C@@H]4O[C@@H](C)[C@H](O)[C@@H](O)[C@H]4O)cc3O2)cc1O [Neohesperidin] | 109% and 102% | 100 | 97.2 | 102 | 104 | 109 | 116 | 127
9 | CNC(=O)c1cnn(-c2nc(N)c3ncn([C@@H]4O[C@H](CO)[C@@H](O)[C@H]4O)c3n2)c1 [Regadenoson] | 106% and 105% | 104 | 102 | 103 | 103 | 103 | 104 | 119
10 | Cc1c[nH]c(=O)[nH]c1=O [Thymine] | 99.9% and 101% | 96.8 | 101 | 95.1 | 109 | 102 | 106 | 101
11 | Cc1ccc(S(=O)(=O)n2c(N)nc3ccccc32)cc1 | 95.4% and 101% | 97.9 | 102 | 104 | 102 | 104 | 98.3 | 97.2
12 | OC[C@H]1O[C@@](CO)(OC[C@@]2(O[C@H]3O[C@H](CO)[C@@H](O)[C@H](O)[C@H]3O)O[C@H](CO)[C@@H](O)[C@@H]2O)[C@@H](O)[C@@H]1O [1-Kestose] | 118% and 105% | 110 | 105 | 99.2 | 99 | 110 | 106 | 112
13 | OCCOc1ccc(/C(=C(/CCCl)c2ccccc2)c2ccccc2)cc1 [Ospemifene] | 101% and 99.5% | 96.5 | 105 | 109 | 79.3 | 99.9 | 88.2 | 96.3
14 | CC(=O)c1cc2c(o1)C(=O)c1ccccc1C2=O [Napabucasin] | 0.4% and 0.37% | 0.39 | 3.59 | 2.73 | 0.37 | 0.39 | 0.4 | 0.39
15 | CC(=O)c1ccc2c(c1)c1cc(C(C)=O)ccc1n2CCNC(C)C | 5.79% and 17.9% | 9.91 | 5.2 | 2.54 | 2.29 | 0.66 | 4.6 | 20.6
16 | C[C@H](CCC(=O)NCCS(=O)(=O)O)[C@H]1CC[C@H]2[C@@H]3[C@@H](O)C[C@@H]4C[C@H](O)CC[C@]4(C)[C@H]3CC[C@]12C [Tauroursodeoxycholic Acid] | 102% | 99 | 99.4 | 108 | 107 | 103 | 95.8 | 114
17 | CC(/C=C/C=C(\C)C(=O)O[C@@H]1O[C@H](CO[C@@H]2O[C@H](CO)[C@@H](O)[C@H](O)[C@H]2O)[C@@H](O)[C@H](O)[C@H]1O)=C\C=C\C=C(C)\C=C\C=C(/C)C(=O)O[C@@H]1O[C@H](CO[C@@H]2O[C@H](CO)[C@@H](O)[C@H](O)[C@H]2O)[C@@H](O)[C@H](O)[C@H]1O [Crocin] | 101% and 100% | 99.8 | 95.6 | 100 | 95.2 | 102 | 107 | 102
18 | COc1ccc(NC(=O)c2ccc(C(=N)N(C)C)cc2)c(C(=O)Nc2ccc(Cl)cn2)c1 [Betrixaban] | 89.2% and 82.7% | 86.6 | 82.8 | 90.1 | 95.6 | 96.2 | 85.8 | 74.6
19 | Cn1cnc2c(F)c(Nc3ccc(Br)cc3Cl)c(C(=O)NOCCO)cc21 [AZD6244 (Selumetinib)] | 79% and 92.2% | 75.3 | 37.5 | 36.3 | 44.6 | 31.3 | 39.6 | 43.6
20 | COC(=O)c1ccc2c(C(=Nc3ccc(N(C)C(=O)CN4CCN(C)CC4)cc3)c3ccccc3)c(O)[nH]c2c1 [Nintedanib (BIBF 1120)] | 1.02% and 0.94% | 2.25 | 39 | 34.4 | 2.6 | 4.94 | 0.94 | 5.1
21 | CC(C)C[C@H](NC(=O)[C@H](CCc1ccccc1)NC(=O)CN1CCOCC1)C(=O)N[C@@H](Cc1ccccc1)C(=O)N[C@@H](CC(C)C)C(=O)[C@@]1(C)CO1 [Carfilzomib (PR-171)] | 2.27% and 2.75% | 1.72 | 0.54 | 1.08 | 0.49 | 0.49 | 0.45 | 0.57
22 | Cn1cc(C2=C(c3cn(CCCSC(=N)N)c4ccccc34)C(=O)NC2=O)c2ccccc21 [Ro 31-8220 Mesylate] | 4.21% and 2.6% | 3.72 | 2.81 | 0.92 | 0.22 | -0.01 | 0.07 | 2.11
